This is one part of a sample in which hits are shown more often than they occur.
Tgondii IFNg: blocks Toxoplasma gondii growth in the presence of IFN-gamma | Toxoplasma gondii growth in IFN-gamma-treated host cells; hits give low values | hit rate 3.8% among 69,000 | activity change, negative = inhibition, % (no concentration beside the values); in the data active means activity change below about -70%, passing the limit was not always enough;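 further: host cells are HeLa cells infected with Toxoplasma gondii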
A number is an active result; i = inactive; ! = a repeat was not active.

SMILES	Tgondii IFNg
CC(C)CC(=O)N1CCC(C(=O)NCCc2csc(-c3cccs3)n2)CC1	i
NC(=NCCCCCCN=C(N)/N=C(\N)Nc1ccc(Cl)cc1)/N=C(\N)Nc1ccc(Cl)cc1	-82.4
Cc1nc(CN2C(=O)C[C@H]3[C@H]2CCN3CC2CCOCC2)cs1	i
O=C(N[C@@H](CO)c1ccccc1)c1ccc(NC(=O)C2CCC2)cc1	i
COc1ccc(-n2ccnc2CN2CCc3nc(C)n(C)c(=O)c3CC2)cc1	i
CC1=C(C(=O)NCCCc2ccccc2)C2(CCN(S(C)(=O)=O)CC2)OC1=O	i
CCC(C)NCCOCCOc1ccc(Cl)c2ccccc12 (centres undefined)	-93.9
CCN1CCOCC12CCN(c1ccc(C#N)cc1)CC2	i
COc1cc(-c2nc(Cn3c(=O)c4c(C)cc(C)nc4n(C)c3=O)c(C)o2)cc(OC)c1OC	i
CCn1c(-c2cc(NC(=O)c3ccncc3)n[nH]2)cc2ccc(OC)cc21	-92.0
CCN1c2cc(C)ccc2-n2cccc2C12CCN(S(=O)(=O)c1ccc3c(c1)CCCC3)CC2	-81
Oc1ccc(-c2cnn3cccnc23)cc1	i
O=C(Cc1ccc(Cl)cc1)NCCc1csc(-c2cccc(F)c2)n1	i
CN1CCC(CN2CCN(CCC(=O)Nc3cccnc3)CC2)CC1	i
CCN1C(=O)CCc2cc(NS(=O)(=O)c3ccccc3Cl)ccc21	i
CCc1ncc(-c2c(-c3ccccc3)ncn2CC(=O)N2CCNCC2)cn1	i
CO[C@H]1CN(C)C(=O)c2cc(NC(=O)Nc3c(C)noc3C)ccc2OC[C@H](C)NC[C@H]1C	i
O=Nc1c(-c2c(O)[nH]c3cc(Br)ccc23)[nH]c2ccccc12	-92
Cc1ccc(CNC(=O)c2nc(Nc3cccc(C)c3)c3ccccc3n2)cc1	-79
COc1ccc(-c2ccc(C(=O)N3CCCC3)o2)c2cccnc12	i
CC(C(=O)O)n1c(C2CCC2)n[nH]c1=O (centres undefined)	i
Cc1ccc(Nc2nc(C(=O)NC3CCCCC3)nc3ccccc23)cc1	i
CO[C@H]1CN(C)C(=O)c2cc(NC(=O)c3ccc(Oc4ccccc4)cc3)ccc2OC[C@@H](C)NC[C@H]1C	i
COc1cccc(-n2c(=O)c(C(=O)NCc3ccccc3F)c(O)c3cccnc32)c1	i
CCN1CC[C@@H]2Oc3ccccc3S(=O)(=O)N(CC3CC3)[C@@H]2CC1	i
SMILES	Tgondii IFNg
CCC1C(=O)NCCN1C(=O)c1cc(OC)ccc1-c1ccc(OC)cc1 (centres undefined)	i
Cc1cccc(-c2nnc(-c3nc(Nc4ccc(F)cc4)c4ccccc4n3)o2)c1	i
CCc1ccc(CNC(=O)c2c(O)c3cccnc3n(-c3ccccc3)c2=O)cc1	i
CCn1c(-c2cc(NC(=O)c3cncc(Br)c3)n[nH]2)cc2cc(OC)ccc21	i
CN(Cc1nc2ccccc2[nH]1)C(=O)CCNC(=O)c1ccc(F)cc1	i
COc1cccc(-c2nc(Cn3cnc4onc(C)c4c3=O)c(C)o2)c1OC	i
CN1C(=O)CCCC12CCCN(C(=O)c1ccc3ncccc3c1)C2 (centres undefined)	i
Cc1cc(NCc2ccc(F)cc2)n2c(n1)nc1ccccc12	i
FC(F)(F)c1cccc(C(c2nnnn2CCc2ccccc2)N2CCSCC2)c1 (centres undefined)	i
COc1ccc(S(=O)(=O)N(C)C[C@H]2OCCCC[C@H](C)Oc3ccc(NC(=O)Cc4ccccc4)cc3C(=O)N([C@@H](C)CO)C[C@@H]2C)cc1	-107.9
O=C(Nc1cccc2ccccc12)NC1CCCCC1	-93.1
Cc1ccc(-c2nc(Cn3nnc(-c4nc(-c5ccc(Cl)cc5)no4)c3C)c(C)o2)cc1	i
COc1ccccc1CN1CCNC(=O)C1CC(=O)N1CCCN(c2ncccn2)CC1 (centres undefined)	i
CCN1CC2(CCN(Cc3cnn(C)c3)CC2)COc2ccccc2S1(=O)=O	i
Cn1c(=O)c(C(=O)Nc2ccccc2)cc2cccnc21	i
c1ccc(-c2cn(C3CCN(c4cc(-n5cccn5)ncn4)CC3)nn2)nc1	i
Nc1ccccc1CN1CCN(CCO)CC1	i
Cc1cc(NC(=O)c2ccccc2)no1	i
O=C(O)CSc1nc2cc(Cl)ccc2s1	-107
CN1CC2(CCCN(C(=O)c3ccc(-c4ccn[nH]4)cc3)C2)OC1=O (centres undefined)	i
Cc1cnc(N2CCCn3cnc(COCCO)c3C2)nc1	i
CC(C)(C)c1csc(CCNC(=O)c2cnn3c(-c4ccccc4)ccnc23)n1	i
COC(=O)c1c(NCCO)c2cccc(Cl)c2[nH]c1=O	i
Cc1oc(-c2ccc(OC(C)C)cc2)nc1Cn1c(=O)c2cccnc2n(-c2ccccc2)c1=O	i
CO[C@H]1CN(C)C(=O)c2cc(NC(=O)c3ccc(Oc4ccccc4)cc3)ccc2OC[C@H](C)NC[C@@H]1C	-92
COc1ccc(S(=O)(=O)N2CCC[C@@H]2C(=O)NCCc2csc(C)n2)cc1OC	i
COc1cccc(-n2cc(CN(C)CCC(F)(F)F)cn2)c1	i
CCCCOC(=O)c1ccc(NC(=O)CSc2nnnn2C2CCCCC2)cc1	i
Nc1[nH]nc2nc3ccccc3nc12	i
O=C(Cn1c(SCC(=O)N2CCc3ccccc3C2)nc2ccccc21)NC1CCCC1	i
